Shown are actives, neighbours in structure and some others; about 7.9% of the full set was active somewhere.
HCV inh = blocks hepatitis C virus; actives 3.4% (n = 340,000); Potency, µM (series often up to 41.8 µM), for the others: at the highest dose activity change, negative = inhibition, hits mostly inhibitors; Huh7.5.1 HCVcc-Cre infection, luciferase reporter, 44 h; active = well fitted inhibition curve with a large enough effect; inconclusive = small, poorly fitted or top-dose-only effect, or another doubt; inactive = no such curve, though single readings can be large or run the other way; note: potency is the fitted concentration of half-maximal effect
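A cell-based infection assay in which seeded cells (1,000 per well) receive test compound after 4 h, are inoculated with HCVcc-Cre at approximately 0.5 moi, and are incubated 44 h before luminescence detection.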
FMDV inh = foot and mouth disease virus antiviral activity; FMDV antiviral cell-based qHTS; Potency, µM (titrated, usually from 57.9 µM), without a hit: top-dose activity change, negative = inhibition, usual class: inhibitors; actives 1.2% (n = 410,000); AID 1159524; calls by dose curve; tested in HEK293T cells; note: read-out not given here; potency is the fitted concentration of half-maximal effect; nearly all actives have a fitted effect of over 45% in size
MARV entry inh = Marburg virus entry inhibition. Marburg virus pseudotyped entry inhibition, cell reporter. Potency, µM (highest dose often 37.8 µM), for inactives: at the top dose activity change, negative = inhibition, hits mostly inhibitors. actives 1.8% (n = 300,000). AID 540276; calls by dose curve; tested in HEK293 cells; note: potency is the fitted concentration of half-maximal effect
HCMV antiviral = human cytomegalovirus inhibition | HFF cells, HCMV-luciferase reporter, 72 h; stronger effect = lower value | activity change, negative = inhibition, % at 57.5 µM | actives 4.5% (n = 410,000); in the data active = activity change below about -60%; inconclusive = no clear call, values can overlap the other calls; inactive = above about -39%
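After 16 h attachment at 37C, HFF cells received test compound and HCMV-luciferase (1 PFU/cell); reporter luminescence read 72 h later, data normalized against buffer-only and known inhibitor Salinomycin.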
Lassa entry inh = Lassa virus entry inhibition | actives 1.2% (n = 300,000) | Lassa virus pseudotype entry inhibition, cell reporter | Potency, µM (highest dose often 37.9 µM), inactives show at the highest dose activity change, negative = inhibition, most hits filed as inhibitors; calls by dose curve; tested in HEK293 cells; note: potency is the fitted concentration of half-maximal effect; nearly all actives have a fitted effect of over 50% in size
* marks the source's active call; other numbers are inactive results; ? = inconclusive; . = no result given; ! = not confirmed by another sample; [ ] = remark or other dose. % is set by controls: 0 for no effect and ±100 for the full control effect.

SMILES	HCV inh	FMDV inh	MARV entry inh	HCMV antiviral	Lassa entry inh
Cn1c(N2CCOCC2)c(/C=N/OC(=O)c2ccc(F)cc2)c2ccccc21	3.5µM*	-10%	?	-95*	?
Cc1cc(N2CCOCC2)nc2ccc(NC(=O)CCC(=O)N3CCN(c4ccccc4F)CC3)cc12	22µM*	-7%	?	11	?
Cc1ccc(NC(=O)Cc2ccc(Cl)cc2)cc1S(=O)(=O)N1CCCCCC1	10µM*	?	.	-26	.
COc1ccc(-n2nc(C(=O)Nc3ccc(OC)c(OC)c3)c3c4ccccc4n(C)c3c2=O)cc1	?	-16%	-26%	-64*	?
CCC(C)Nc1nc(N)c([N+](=O)[O-])c(NCc2ccccc2)n1 (stereo unspecified)	11µM*	?	.	-26	.
CC(=O)Nc1ccc(S(=O)(=O)N2CCN(C(C)CCc3ccccc3)CC2)cc1 (stereo unspecified)	-5%	-12%	13µM*	-8	16µM*
CCOC(=O)c1c(-c2ccc(OC)cc2)csc1NC(=O)CCN1CCOCC1	?	-26%	0%[46.1 µM]	-26	?
O=C(C1COc2ccccc2O1)N1CCN(c2ccc(F)cc2)CC1 (stereo unspecified)	5%	.	13%	6	?
COC(=O)c1ccc(NC(=S)N2CCN(Cc3ccccc3OC)CC2)cc1	-23%	-1%	.	-80*	.
O=C(C1COc2ccccc2O1)N1CCN(c2ccc([N+](=O)[O-])cc2)CC1 (stereo unspecified)	22µM*	0%	?	-13	7%
CC[C@H](C)[C@@H](NC(=O)O[C@H]1C(=O)c2ccc(OC)cc2O[C@@H]1c1ccc2c(c1)OCO2)C(=O)OC	.	.	28%[14.2 µM]	.	.
COc1ccccc1N1CCN(C(=O)c2ccccc2SCC(=O)N2CCCC2)CC1	7%	-1%	-19%	-25	-2%
O=C(Nc1ccc(F)c(F)c1)C1CCN(S(=O)(=O)c2cccc3nonc23)CC1	?	20µM*	-2%[46.1 µM]	-77*	-9%
Cc1cccc(-c2noc(CN(C(=O)c3ccc(C)c(C)c3)C(C)C)n2)c1	.	?	-16%[46.1 µM]	-95*	?
CCN(CCCNC(=O)c1cc2c(=O)[nH]c3ccccc3c2s1)c1ccccc1	.	-4%	-3%[46.1 µM]	-81*	-3%[46.1 µM]
CCN(CC)C(=O)C1CCN(C(=O)c2cnn(-c3ccccc3)c2-n2cccc2)CC1	.	-10%	16%[46.1 µM]	16	-1%[46.1 µM]
CCOCCCNc1ncnc2c1[nH]c1ccccc12	?	?	?	-62*	?
Cn1nnc2c[n+](CC(=O)c3ccc4ccccc4c3)cc(Br)c21	?	?	11µM*	-97*	?
O=C(Nc1ccc(S(=O)(=O)Nc2ncccn2)cc1)C1=COCCO1	19%	16%	12%	-7	15%
CCN(CC)CCNC(=O)Nc1ccc2c(c1)N(Cc1ccccc1)C(=O)c1ccccc1S2	.	-15%	?	-61*	?
Cc1cccc2cc(C#N)c(NCCNC(=O)c3ccccc3)nc12	.	-30%	.	-2	.
CCCn1c2ccccc2c2cnn(CC(=O)N3CCCC(C)C3)c(=O)c21 (stereo unspecified)	.	-4%	.	-62*	-4%[46.1 µM]
CC(=O)OC1CC[C@]2(C#N)[C@H]3CC[C@]4(C)[C@H](C5C=CC(=O)O5)CCC4(O)C3CCC2(O)C1 (stereo partly specified)	2%	?	.	-93*	.
CC(C)=NOc1cc(NC(=O)CCl)cc([N+](=O)[O-])c1	25µM*	7.9µM*	23µM*	-83*	18µM*
COc1cccc(C(=O)Nc2ccc(N3CCN(Cc4ccccc4)CC3)cc2)c1	?	?	?	?	2%
SMILES	HCV inh	FMDV inh	MARV entry inh	HCMV antiviral	Lassa entry inh
Cc1cc(-n2c(C)cc(C(=O)CSc3nncn3C)c2C)no1	?	15%	11%[46.1 µM]	-24	-7%[46.1 µM]
CC(=O)Nc1ccc(S(=O)(=O)N2CCCC(C(=O)N3CCN(c4ccccc4)CC3)C2)cc1 (stereo unspecified)	.	?	?	-31	-29%
Cc1ccc(NC(=O)/C=C/c2ccc(S(=O)(=O)N3CCOCC3)cc2)cc1S(=O)(=O)N(C)C	?	35µM*	?	-74*	?
Cc1cnc(C(=O)Nc2ccc(OC(F)(F)F)cc2)cn1	-9%	0%	.	99	.
Nc1c(Br)cc2c(c1Br)C(O)c1ccccc1-2 (stereo unspecified)	?	3%	3%	96	13%[46.1 µM]
Cc1onc(C(=O)N2CCN(C(c3ccccc3)c3ccccc3)CC2)c1[N+](=O)[O-]	?	?	3%	-103*	-12%
O=C(N/N=C/c1cn(-c2ccccc2)nc1-c1cc2ccccc2o1)c1c[nH]c2ccccc12	11µM*	9%	?	64	?
COc1ccc(CSCC(=O)N/N=C/c2ccccc2O)cc1	8.9µM*	10%	?	-14	?
O=C1C=C(Nc2ccc(O)cc2)C(=O)c2ccccc21	?	10%	?	0	?
O=C(N/N=C/c1cc([N+](=O)[O-])ccc1O)c1ccc2c(c1)OCCO2	?	6%	?	25	?
Cc1cc(Nc2cccc(Br)c2)c2ccccc2n1	7.1µM*	?	?	-71*	-23%
CCOC(=O)N1CCN(C(=O)CSc2nnc(-c3cc(OC)ccc3OC)o2)CC1	10µM*!	?	?	11	-8%
O=C(N/N=C/c1cccc(O)c1)c1ccc2c(c1)OCCO2	8%	57%	.	157	.
CCOC(=O)CC(=O)CSc1nc(C)cc(C)c1C#N	5%	0%	0%[46.1 µM]	0	-2%
Cc1nc(Cl)c(N=Cc2cccc([N+](=O)[O-])c2)c(Cl)n1	16%	9%	-4%[46.1 µM]	28	27%
CCn1cc([N+](=O)[O-])c(C(=O)N2N=C(c3ccc4ccccc4c3)CC2c2ccccc2O)n1 (stereo unspecified)	10µM*	-13%	?	82	5%
O=c1[nH]c(=S)[nH]c(O)c1/C=C1/C=c2ccccc2=N1	?	25µM*	?	72	?
CC[C@H](C(=O)OCCN(CC)CC)c1ccccc1	.	.	2%	.	.
CN(C(=O)CCl)C1CCCc2ccccc21 (stereo unspecified)	?	16µM*	.	5	.
Cc1ccc(C(=O)OCC(=O)c2c[nH]c3ccccc23)cc1NC(=O)c1ccco1	?	0%	?	-33	-17%
CC(C)(NC(=O)c1ccccc1)c1nc2ccccc2s1	3%	26%	.	41	.
CN1C2CCC1CC(N(CCc1ccccc1)C(=O)c1ccc(Cl)cc1)C2 (stereo unspecified)	-21%	-15%	.	0	.
CCOCCCNC(=O)C(NC(=O)c1ccc(NC(C)=O)cc1)c1ccc(Cl)cc1 (stereo unspecified)	0%	0%	18%	-63*	-11%
COc1ccccc1-c1cc(C(F)(F)F)n2ncc(C(=O)N3CCc4ccccc4C3)c2n1	11µM*	-29%	-29%	-13	-29%
COc1ccc(S(=O)(=O)N(CC(=O)NCCC(C)C)c2ccccc2)cc1OC	5%	8%	?	?	?
Cn1c2ccccc2c(=O)c2c(=O)n(-c3ccccc3)c(C3CCCCC3)nc21	13%	-39%	?	50	1%
Cc1ncc(CO)c(/C=N/N=C/c2ccccc2O)c1O	0%	3%	28%	85	?
COC(=O)[C@]1(C#N)CC(=O)N([C@H](C)[C@H](O)c2ccccc2)[C@@H]1c1ccccc1	.	.	.	35	.

Compound activity (PubChem BioAssay)
